Assay outcomes from PubChem.
HTT aggregate = inhibitors of mutant huntingtin aggregate formation in PC12 cells. Potency, µM (doses to about 46.1 µM), inactives show at the top dose activity change, negative = inhibition, hits mostly inhibitors. PC12 HttQ103-GFP aggregates, Acumen cytometry, 40 h. AID 1688. hit rate 1.1% among 220,000; also: potency is read from the fitted curve at half-maximal effect; % is scaled to controls: 0 for no effect and ±100 for the full control effect; nearly all actives have a fitted effect of over 60% in size
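Multiplexed with ATP-based cell death, this channel scores GFP aggregates in PC12 cells expressing inducible HTTex1-Q103-GFP. Induction used 100 nM tebufenozide; compounds were tested in concentration series.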
HPGD block = blocks human HPGD enzyme activity; hit rate 4.3% among 150,000; Potency, µM, inactives show at the highest dose activity change, negative = inhibition, most hits filed as inhibitors; AID 894; purified HPGD, NADH fluorescence kinetic, PGE2 substrate; P15428; active = well fitted inhibition curve with a large enough effect, not every such curve was filed as active; inconclusive = small, poorly fitted or top-dose-only effect, or another doubt; inactive = no such curve, though single readings can be large or run the other way; also: potency is read from the fitted curve at half-maximal effect; % is scaled to controls: 0 for no effect and ±100 for the full control effect
Target sequence (P15428 whole entry, looked up): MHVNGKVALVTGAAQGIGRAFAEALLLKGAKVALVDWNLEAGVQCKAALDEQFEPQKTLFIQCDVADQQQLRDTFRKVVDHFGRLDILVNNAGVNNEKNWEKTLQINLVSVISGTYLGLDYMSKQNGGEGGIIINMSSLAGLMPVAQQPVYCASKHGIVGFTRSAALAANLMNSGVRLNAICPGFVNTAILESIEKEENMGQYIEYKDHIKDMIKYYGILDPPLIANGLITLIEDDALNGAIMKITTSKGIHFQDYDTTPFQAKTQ
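20 nM HPGD preincubated 15 min at room temperature with compound in 50 mM Tris-HCl pH 8, 0.01% Tween 20. Started with 1 mM NAD+ and 30 uM prostaglandin E2; NADH fluorescence (360/450 nm) read 5 times over 30-s intervals, last minus first.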
IMPase Li inh = cell-permeable IMPase inhibitors with lithium potentiation. hit rate 0.35% among 210,000. CHO-M1 cells, IP1 TR-FRET (IP-One), carbachol + lithium. Potency, µM (highest dose often 59.4 µM), for the others: at the highest dose activity, negative = IMPase inhibition, actives largely listed as inhibitors;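 also: IP1 builds up when IMPase is blocked and the TR-FRET signal falls; potency is read from the fitted curve at half-maximal effect; plate controls were basal vehicle for no effect and high inhibitor control for full effect; nearly all actives have a fitted effect of over 50% in size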
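Readout is a homogeneous TR-FRET IP1 immunoassay (Ex 320, Em 665 and 620), where raised cytosolic IP1 lowers signal. Cells were CHO-M1 treated 30 min at 37C with test compounds plus a little lithium; AC50 values came from Hill-equation fitting.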
ALDH1A1 block = inhibitors of human aldehyde dehydrogenase 1A1. AID 1030. Purified ALDH1A1, NADH fluorescence, propionaldehyde substrate. P00352. hit rate 7.3% among 220,000. Potency, µM (highest dose often 75.3 µM), inactives show at the highest dose activity, negative = inhibition, hits mostly inhibitors; active = well fitted inhibition curve with a large enough effect, not every such curve was filed as active; inconclusive = small, poorly fitted or top-dose-only effect, or another doubt; inactive = no such curve, though single readings can be large or run the other way;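 also: potency is read from the fitted curve at half-maximal effect; plate controls were no enzyme wells and a reference inhibitor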
HTT cytoprotect = cytoprotection in Huntington HTT-Q103 PC12 cell model. hit rate 0.14% among 230,000. AID 1471. PC12 HTT-Q103 induced, cytoprotection, ATP luminescence, 40 h. Potency, µM (highest dose often 56.4 µM), for the others: cytoprotection (ATP increase), hits mostly activators; also: potency is read from the fitted curve at half-maximal effect; % of control where 0% means no effect; nearly all actives have a fitted effect of over 45% in size
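Readout: ATPlite luminescence (ATP level). Model: stable PC12, inducible Htt exon1 Q103-GFP. Inducer: tebufenozide, 100 nM final. Compounds: dose series. No G418 in medium.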
IMPase cell inh = membrane-permeable compound that blocks inositol monophosphatase; CHO-M1 cells, IP1 accumulation, HTRF TR-FRET ratio; inhibition (IP1 accumulation), % at 46.1 µM; 120,000 tested, under 10 active; AID 901; active = well fitted curve in the direction sought with a large enough effect in the signal ratio, not every such curve was filed as active; inconclusive = small, poorly fitted or top-dose-only effect, or a change in a side signal; inactive = no such curve, though single readings can be large or run the other way; the % refers to the signal ratio;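 also: cells stimulated with carbachol in lithium chloride buffer; plate controls were DMSO basal wells for no effect and reference inhibitor wells for full effect; higher means more IMPase inhibition seen as more IP1 and lower FRET ratio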
Target sequence (P97697 whole entry, looked up): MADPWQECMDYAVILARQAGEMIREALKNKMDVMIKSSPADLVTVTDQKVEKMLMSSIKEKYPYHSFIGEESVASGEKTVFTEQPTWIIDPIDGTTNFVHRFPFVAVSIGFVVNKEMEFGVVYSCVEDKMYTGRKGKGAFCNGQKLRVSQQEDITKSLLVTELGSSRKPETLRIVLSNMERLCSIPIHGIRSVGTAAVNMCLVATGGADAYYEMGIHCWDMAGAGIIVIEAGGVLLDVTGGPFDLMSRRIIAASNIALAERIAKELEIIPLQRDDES
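Cellular IMPase inhibition is scored as a rise in cytosolic IP1, detected by competitive TR-FRET between d2-labelled IP1 and a europium anti-IP1 antibody. M1-expressing CHO cells were stimulated with carbachol for 30 min at 37C, with lithium (50 mM LiCl) present in the buffer.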
The depositor's hits bear a star; ? = inconclusive; · = no result given; [ ] = another dose, or the depositor's remark. Hits are enriched below; roughly 9.4% of the tested compounds scored in any of these assays. Unless noted, calls follow the shape of the dose curve; as a rule, active = well fitted curve in the direction sought with a large enough effect; inconclusive = small, poorly fitted or top-dose-only effect, or another doubt; inactive = no such curve, though single readings can be large; an effect the other way counts as inactive or inconclusive.

SMILES	HTT aggregate	HPGD block	IMPase Li inh	ALDH1A1 block	HTT cytoprotect	IMPase cell inh
COc1ccc(C(=O)Nc2ccc(N3CCN(c4ccc(OC)cc4)CC3)c(C#N)c2)cc1	3%	?	1.8µM*	?	-20%	?
O=C(NCc1cccnc1)/C(=C\c1ccc(-c2cccc(Cl)c2)o1)S(=O)(=O)c1ccccc1	-8%[9.22 µM]	-6%	18%	?	-6%[10 µM]	17
CCOC(=O)C(=CNc1cc(Cl)c(-c2ccco2)c(Cl)c1)C(=O)OCC	28%[9.22 µM]	·	·	·	5%[10 µM]	·
O=C(NCc1n[nH]c(=S)n1-c1ccc(F)cc1)c1ccc(S(=O)(=O)N2CCCC2)cc1	6%	-26%	27%[38.3 µM]	16µM*	2%	-1
CCCCS(=O)(=O)N1CCc2nc(-c3ccccc3)c3c(c2C1)CO[C@@H](C)C3	·	-12%	7%	19%[13.5 µM]	-7%[10 µM]	·
NS(=O)(=O)c1ccc(CCNCC(=O)N2CCC(Cc3ccccc3)CC2)cc1	11%[9.22 µM]	·	·	10µM*	6%[10 µM]	·
CC/C(=N\NC(=O)C(N)=O)c1ccccc1O	10µM*	-14%	1%	8%	·	·
O=C(C1CCCCC1)N1CCCC(c2nc3c(nnn3Cc3ccccc3)c(=O)[nH]2)C1 (centres undefined)	16%	14µM*	-7%[38.3 µM]	16µM*	-29%	-8
CC1=C(C(=O)OC(C)C)C2(O)C(=O)c3ccccc3C2(O)N1 (centres undefined)	-2%	-11%	-2%	13µM*	14%[10 µM]	2
O=C1C2CC=C(Cl)CC2C(=O)N1CC1OCCc2ccccc21 (centres undefined)	30%	-20%	23%[38.3 µM]	?	14%	-7
O=S(=O)(NCCSc1ccccc1)c1ccc2c(c1)OCCO2	-30%	-17%	13%[38.3 µM]	0.56µM*	14%	-6
COc1ccc(CCNC(=O)CSc2n[nH]c(C)c2[N+](=O)[O-])cc1OC	-11%	·	-4%	28µM*	?	·
CN1CCN(c2ccc(C(=O)c3ccc(F)cc3)cc2)CC1	8%	-10%	-4%[38.3 µM]	-14%	-13%[10 µM]	-3
Cc1ccc2nc(-c3ccc(NC(=O)CN4C(=O)c5ccccc5C4=O)cc3)sc2c1	-2%	?	?	?	-3%[10 µM]	-10
Cc1cccc(-c2nc(N3CCN(c4ccc(F)cc4)CC3)c3ccccc3n2)c1	·	·	·	·	·	-5
COCCOC(=O)c1c(C)oc2ccc(NS(=O)(=O)c3ccccc3)cc12	-8%	-15%	20%[38.3 µM]	20µM*	3%[10 µM]	1
O=S(=O)(c1ccc(F)cc1)N(CC(O)Cn1c2ccccc2c2ccccc21)c1ccccc1 (centres undefined)	·	·	·	·	·	11
Cc1c(Cn2ccnc2)c2ccccc2n1CCC(=O)O	7%	·	·	·	?	·
CC(=O)c1cccc(NC(=S)NC(=O)c2ccc(C)cc2)c1	-5%[9.22 µM]	·	2%	?	-8%[10 µM]	·
O=C(O)CNC(=O)/C(=C/c1ccco1)NC(=O)/C=C/c1ccccc1	11%	-16%	-5%	16%	-11%[10 µM]	·
Cc1ccccc1Nc1oc(-c2ccccc2)nc1-c1ccccc1	·	?	26%	?	?	·
CCCCC(=O)N1C/C=C\C(c2ccc(OC)cc2)N(Cc2ccc(F)cc2)C(=O)C1 (centres undefined)	12%[9.22 µM]	·	·	·	-9%[10 µM]	·
Nn1cc(-c2ccccc2)nc1SCC(=O)NCCc1ccccc1	-11%	·	19%	3.2µM*	-2%	·
O=C(c1ccc2c(c1)OCO2)C1CCCN(C2CCN(CCc3ccccc3)CC2)C1 (centres undefined)	-19%[9.22 µM]	·	32%	-6%	-19%[10 µM]	·
CC(=O)OC[C@H]1O[C@@H](O/N=C\[C@@H](C)[C@H](OCc2ccccc2)C(C)C)[C@H](OC(C)=O)[C@@H](OC(C)=O)[C@H]1OC(C)=O	·	·	·	-12%[13.5 µM]	5%[10 µM]	·
SMILES	HTT aggregate	HPGD block	IMPase Li inh	ALDH1A1 block	HTT cytoprotect	IMPase cell inh
CCOC(=O)c1c(NC(=O)c2cc(C3CC3)on2)sc(C(C)=O)c1C	·	·	·	·	-8%	·
COc1ccc(N2C(=O)CC(N3CCN(c4nc5ccccc5s4)CC3)C2=O)cc1 (centres undefined)	1%	-8%	0%	25µM*	-5%	?
O=c1oc2c(O)c(O)cc3c(=O)oc4c(O)c(O)cc1c4c23	-20%	0.89µM*	-5%	-7%	29%[1.9 µM]	?
Cc1ccc(C(=O)c2cc([N+](=O)[O-])ccc2N2CCN(C)CC2)cc1	8%	-3%	2%[38.3 µM]	?	-71%	13
COCCn1c(=NC(=O)c2sc3ccccc3c2Cl)sc2cc(S(N)(=O)=O)ccc21	33%	?	11µM*	?	9%[10 µM]	·
COC(=O)C1=C(C)N(CCc2c[nH]c3ccccc23)C(=O)C1	5%[9.22 µM]	·	3%	?	4%	·
COc1ccc2oc(=O)c(C(=O)Nc3ccc(C(=O)O)cc3)cc2c1	·	·	·	·	·	-5
Cc1cn(C2OC(COC(=O)c3ccccc3)C(OC(=O)c3ccccc3)C2OC(=O)c2ccccc2)c(=O)[nH]c1=O (centres undefined)	-13%	-12%	8%	12%	-7%[10 µM]	-4
COc1cc(OC)cc(C(=O)NC(=S)Nc2cccnc2)c1	12%	-7%	1%[38.3 µM]	?	-28%	-11
O=C(c1cnccn1)N1CCC[C@@]2(CCN(Cc3nccs3)C2)C1	·	-10%	4%	-1%	?	·
COc1cccc([C@@H]2Oc3ccc(OC)cc3C[C@H]2OC(=O)NS(=O)(=O)c2ccc(C)cc2)c1	·	-20%	15%	4%	-15%	·
O=S(=O)(c1cccc(C(F)(F)F)c1)N(CCCN1CCOCC1)Cc1cccs1	-3%	-4%	13%[38.3 µM]	13µM*	9%[0.074 µM]	7
CN1CCN(C(=O)C2CCC(CNS(=O)(=O)c3cccc4cccnc34)CC2)CC1 (centres undefined)	-12%	16µM*	6%[38.3 µM]	0%	-1%	0
CCOc1cccc(N2C(=O)CC(N3CCC(C(N)=O)(N4CCCCC4)CC3)C2=O)c1 (centres undefined)	-5%	-13%	-6%[38.3 µM]	25µM*	3%	-1
COc1cccc(-c2nc(NC(C)(C)C)c3ccccc3n2)c1O	35µM*	·	·	?	-31%	15
CCOCC(=O)Nc1cc(S(=O)(=O)N2CCOCC2)ccc1N1CCCCC1	-14%	·	19%	2.8µM*	11%[10 µM]	·
CCN1C(=O)c2ccccc2S(=O)(=O)c2ccc(C(=O)N3CCOCC3)cc21	-10%	-8%	17%[38.3 µM]	-11%	?	8
O=C(CSc1n[nH]c(-c2ccccc2)n1)Nc1ccc(N2CCOCC2)cc1	-6%	·	1%	22µM*	-27%	·
CC(=O)c1cccc(NC(=O)Cn2nc(-c3ccccc3Cl)ccc2=O)c1	-9%	·	3%	4%	·	·
CCCCNS(=O)(=O)c1ccc2nc(SCC(N)=O)[nH]c2c1	-1%[9.22 µM]	·	·	·	-5%[10 µM]	·
Cc1nc(NC(=S)Nc2ccccc2)sc1C	6%	·	-3%	22µM*	-48%	·
